In PubChem BioAssay (NCI) one finds growth data, which are given here for eight molecules.

Among the test systems are HCT-15 colon; HT29 colon; SNB-75 CNS; SNB-19 CNS; U251 CNS; SK-MEL-5 melanoma; UACC-62 melanoma; LOX IMVI melanoma; SK-MEL-28 melanoma; SK-MEL-2 melanoma; EKVX NSCLC; SN12C renal; UO-31 renal; TK-10 renal; ACHN renal; A498 renal; MOLT-4 leukemia; SR leukemia; CCRF-CEM leukemia; PC-3 prostate.
Holding throughout (assay): NCI-60 one-dose screen, 48 h (100 = growth as untreated, 0 = no growth, -100 = all killed)
Common to all, as to conditions: 10 µM unless noted

The panel holds about 83,000 compounds, 20% with a hit somewhere; the sample as a whole holds those more often.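 Each cell line was grown in a 96-well plate and treated with one concentration of compound for 48 hours. Values below 10 were considered active.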 Values without a mark were called inactive. The source made the active and inactive calls.

In the case of `OCCNc1nc(NCCO)nc(Nc2ccc(C3=NN(c4cc(Cl)cc(Cl)c4)C(c4ccccc4)C3)cc2)n1` (centres undefined), the growth with HCT-15 colon is 27.5%; in the test with HT29 colon, 9.1% (active); with SNB-75 CNS it was 52.5%; in the test on SNB-19 CNS, 58.7%; with U251 CNS, 27.2%; in the test with SK-MEL-5 melanoma, 51.7%. Also, the growth in the test on UACC-62 melanoma was 20.9%; with LOX IMVI melanoma, -36.9% (active); in the test with SK-MEL-28 melanoma, 49.9%; in the test with SK-MEL-2 melanoma, 40.4%; in the test with EKVX NSCLC, 59.4%; in the test on SN12C renal it was 55%. Besides, the growth is 56.9% in the test with UO-31 renal; 74.1% in the test with TK-10 renal; 42.2% with ACHN renal; 85.1% in the test on A498 renal; 20.5% with MOLT-4 leukemia; 5.4% (active) in the test on SR leukemia.

With `COC(=O)c1oc2c(C(=O)/C=C/c3ccc(OC)cc3)c(OCCCN3CCCCC3)ccc2c1C`, the growth was 3.33% (active) in the test with HCT-15 colon; 3.92% (active) with HT29 colon; 33.6% with SNB-75 CNS; 38.4% with SNB-19 CNS; 12% with U251 CNS; -60.9% (active) with SK-MEL-5 melanoma. The growth is 40.1% in the test with UACC-62 melanoma; -26.1% (active) in the test with LOX IMVI melanoma; -51.4% (active) with SK-MEL-28 melanoma; 53.5% in the test on SK-MEL-2 melanoma; 28% with EKVX NSCLC; 22.5% in the test on SN12C renal. Also, the growth in the test on UO-31 renal is 12.2%; in the test on ACHN renal, 28%; in the test on A498 renal it was 83.6%; in the test with CCRF-CEM leukemia it was -46.2% (active); in the test with MOLT-4 leukemia, -31.4% (active); in the test with SR leukemia, -31% (active).

`Cc1nc2sc(C(=O)Nc3ccccc3Cl)c(N)c2cc1C(C)O` (centres undefined): the growth in the test on HCT-15 colon is 61.4%; with HT29 colon, 34.3%; in the test on SNB-75 CNS, 72.8%; in the test with SNB-19 CNS, 83.2%; in the test with U251 CNS it was 66.5%; with SK-MEL-5 melanoma it was 80.7%. The growth in the test with UACC-62 melanoma is 68.2%; with LOX IMVI melanoma, 74.5%; in the test on SK-MEL-28 melanoma, 84.7%; in the test on SK-MEL-2 melanoma, 75%; in the test on EKVX NSCLC, 89%; in the test with SN12C renal, 89.4%. For the same molecule, the growth with UO-31 renal is 96.3%; in the test with TK-10 renal it was 81.7%; with ACHN renal it was 96.2%; with A498 renal, 70.7%; in the test on CCRF-CEM leukemia, 79.5%; in the test on MOLT-4 leukemia, 64%. The growth in the test with SR leukemia is 33.2%.

As to `COc1ccccc1N1CCN(CCCOc2ccc(C(=O)/C=C3/C(=O)Nc4ccccc43)cc2)CC1`, the growth in the test on HCT-15 colon was 74.7%; in the test on HT29 colon, 25.8%; in the test on SNB-75 CNS it was 85.1%; with SNB-19 CNS, 84.6%; in the test on U251 CNS, 64.1%; with SK-MEL-5 melanoma, -36.1% (active). Besides, the growth in the test with UACC-62 melanoma is 56.1%; in the test with LOX IMVI melanoma it was 55.5%; in the test on SK-MEL-28 melanoma, 86.1%; with SK-MEL-2 melanoma, 72.2%; in the test with EKVX NSCLC, 53.5%; with SN12C renal, 69.7%. Besides, the growth in the test on UO-31 renal is 44.5%; in the test on TK-10 renal, 87.1%; in the test with ACHN renal it was 74.2%; in the test with CCRF-CEM leukemia it was 15.6%; with MOLT-4 leukemia it was 18.6%; with SR leukemia, 19.8%.

As to `COc1cc(NCC(=O)Nc2cc(Nc3cccc(C(F)(F)F)c3)ncn2)c(Cl)c(OC)c1Cl`, the growth was 94% in the test on HCT-15 colon; 81.7% in the test with HT29 colon; 83.4% in the test on SNB-75 CNS; 99.9% in the test on SNB-19 CNS; 92.5% with U251 CNS; 95.2% in the test on SK-MEL-5 melanoma. Further, the growth was 75.5% with UACC-62 melanoma; 93.2% with LOX IMVI melanoma; 105% in the test with SK-MEL-28 melanoma; 89.5% with SK-MEL-2 melanoma; 90.6% in the test with EKVX NSCLC; 101% in the test with SN12C renal. Also, the growth is 64.2% in the test on UO-31 renal; 101% in the test on TK-10 renal; 95.7% in the test on ACHN renal; 71.5% with A498 renal; 72.5% with CCRF-CEM leukemia; 76.2% in the test with MOLT-4 leukemia. For the same molecule, the growth with SR leukemia is 72.2%.

In the case of `C=C1C(=O)O[C@H]2[C@H]1CC/C(COC(=O)n1ccnc1)=C\CC[C@@]1(C)O[C@@H]21`, the growth in the test on HCT-15 colon is 83.5%; in the test on HT29 colon, 100%; in the test with SNB-19 CNS, 99%; in the test with U251 CNS it was 99.1%; in the test on PC-3 prostate, 90.1%; in the test with SK-MEL-5 melanoma, 98.5%. Also, the growth in the test on UACC-62 melanoma was 91.6%; in the test with LOX IMVI melanoma, 90.4%; with SK-MEL-28 melanoma, 102%; in the test with SK-MEL-2 melanoma it was 89.4%; in the test with EKVX NSCLC, 80.9%; with SN12C renal, 96.2%. The growth in the test on UO-31 renal is 73.3%; with TK-10 renal, 94.7%; in the test with ACHN renal, 82.8%; with A498 renal, 125%; in the test with CCRF-CEM leukemia it was 74.3%; in the test with MOLT-4 leukemia it was 83.4%. In addition, in the test with SR leukemia, the growth was 77.5%.

`N#Cc1nc(-c2ccccc2)oc1S(=O)(=O)NCC(c1ccc(Cl)cc1)N1CCCCC1` (centres undefined): the growth with HCT-15 colon is 35.3%; with HT29 colon, 25.1%; with SNB-75 CNS, 94%; in the test on SNB-19 CNS, 88.1%; in the test with U251 CNS it was 74.1%; in the test with SK-MEL-5 melanoma it was 73.8%. For the same molecule, the growth in the test on UACC-62 melanoma was 80.2%; in the test on LOX IMVI melanoma, 21.9%; in the test on SK-MEL-28 melanoma, 96.3%; in the test with SK-MEL-2 melanoma, 72.2%; in the test with EKVX NSCLC, 106%; in the test with SN12C renal it was 65.6%. For the same molecule, the growth in the test on UO-31 renal was 65.5%; with TK-10 renal it was 112%; in the test on ACHN renal, 82.7%; in the test on A498 renal, 102%; in the test on CCRF-CEM leukemia, 1.94% (active); in the test on MOLT-4 leukemia it was 1.32% (active). For the same molecule, in the test on SR leukemia, the growth is 12.2%.

Consider `O=C(O)C(C(=O)O)c1cccc2ccccc12`, for which the growth with HCT-15 colon is 104%; with HT29 colon, 94.9%; with SNB-75 CNS it was 99.3%; with SNB-19 CNS, 98.3%; with U251 CNS it was 99.5%; in the test on SK-MEL-5 melanoma, 103%. Also, the growth in the test on UACC-62 melanoma was 96.8%; in the test with LOX IMVI melanoma, 97.4%; in the test with SK-MEL-28 melanoma, 111%; in the test with SK-MEL-2 melanoma it was 95.2%; in the test on EKVX NSCLC, 108%; with SN12C renal, 100%. Further, the growth in the test on UO-31 renal is 88.5%; in the test with TK-10 renal it was 89.3%; in the test with ACHN renal, 105%; with A498 renal it was 85.6%; in the test with CCRF-CEM leukemia it was 92.2%; in the test with MOLT-4 leukemia, 94.4%. Also, the growth with SR leukemia is 90.6%.
